Test results reported in PubChem BioAssay AID734 (The Scripps Research Institute Molecular Screening Center, 2007).
The whole screen tested about 5,100 compounds, of which fewer than 10 were called active.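 The calls were made as follows: active = inhibition above the mean inhibition over all tested compounds plus 3 SD (cut at about 75% in these data); inactive = the rest.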 Not all results are given here.

What follows are compounds tested against Collagenase 3 (Homo sapiens) (UniProt P45452) (assay: MMP13 inhibitors among fluorescent compounds, confirmation, biochemical, possible fluorescent artifacts, delta fluorescence (AID 734;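 also: 0% = DMSO only wells and 100% = 8 µM reference MMP13 inhibitor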)). Details: MMP13 fTHP FRET cleavage, delta fluorescence 4 h; active compounds read high;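 each compound tested at 4 µM nominal in triplicate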.

| Structure (SMILES) | inhibition |
| --- | --- |
| CCCC(c1nnnn1C1CCCC1)N1CCN(C(=O)c2ccco2)CC1 (configuration not stated) | 6.95% (inactive) |
| COc1cc2c(=O)n(CC3CCCO3)c(=O)n(CC(=O)Nc3ccc(F)cc3F)c2cc1OC (configuration not stated) | 2.92% (inactive) |
| CCOc1ccc(-c2cc(C(=O)NCCCN3CCN(CC)CC3)c3ccccc3n2)cc1 | -9.76% (inactive) |
| COc1nc(-c2ccc(C)cc2)ccc1-c1noc(-c2ccco2)n1 | -3.29% (inactive) |
| OCc1ccccc1OCCOc1ccc(Cl)c2cccnc12 | 6.18% (inactive) |
| O=C(CSc1ccc2nnc(-c3cccc(F)c3)n2n1)NCC1CCCO1 (configuration not stated) | 0.9% (inactive) |
| CCN(CC)C(=O)Sc1cccc2cccnc12 | 7.36% (inactive) |
| CCCC(=O)N1CCN(c2nc(CC(C)C)c3c(c2C#N)CCC3)CC1 | 0.13% (inactive) |
| COc1ccc2[nH]c(=O)c(CN(CCCN(C)C)C(=O)Nc3ccccc3)cc2c1 | 0.48% (inactive) |
| CC(O)Cn1ccccc1=N (configuration not stated) | 4.32% (inactive) |
| Cc1ccc(-c2cc(C(=O)N3CCOCC3)c3ccccc3n2)cc1 | 7.4% (inactive) |
| CCC(=O)N/C(N)=N/c1nc(C)c2cc(OC)ccc2n1 | 1.9% (inactive) |
| CCOC(=O)CSc1nc2cc3c(cc2cc1C#N)OCO3 | 5.66% (inactive) |
| COc1ccc(-c2cc(C(F)(F)F)nc(SCC(=O)Nc3cc(C)on3)n2)cc1OC | 11.1% (inactive) |
| COc1ccc2oc(-c3ccccc3)c(C(=O)N3CCOCC3)c2c1 | 3.94% (inactive) |
| CN(C)c1ccc(C(=O)N2CC(=O)N(CCc3ccccc3)C(=O)C2)cc1 | 0.16% (inactive) |
| Cn1c(=O)c2nc(-c3ccccc3)oc2c2ccccc21 | 6.54% (inactive) |
| CCn1c(=O)c(C(C)=O)nc2ccccc21 | 7.87% (inactive) |
| O=C(Nc1ccc(-c2nc3cccnc3s2)cc1)c1ccc(Br)o1 | 2.61% (inactive) |
| CCOC(=O)c1[nH]c2ccc(OCC)cc2c1NC(=O)CN1CCN(c2ccccn2)CC1 | -14.1% (inactive) |
| Cc1cccn2c(=O)c(C=Nc3ccc(Cl)cc3)c(NCCO)nc12 | -0.72% (inactive) |

| Structure (SMILES) | inhibition |
| --- | --- |
| O=C1CCCN1CCCNc1ncnc2c1cnn2-c1ccc(Cl)cc1 | 3.23% (inactive) |
| COc1cccc2sc(Nc3nnc(-c4cccs4)o3)nc12 | -71.9% (inactive) |
| CCOC(=O)CSc1nc(-c2ccncc2)ccc1C#N | 6% (inactive) |
| Cc1nn(-c2ccccc2)c2sc(C(=O)OC3CCOC3=O)cc12 (configuration not stated) | -15.6% (inactive) |
| CCN1c2ccccc2-c2nc3ccccc3n2C1c1ccncc1 (configuration not stated) | 2.69% (inactive) |
| COc1ccc2[nH]c(=O)c(-c3noc(-c4ccccc4)n3)cc2c1 | 3.55% (inactive) |
| CC1=C(C(=O)N2CCOCC2)C(c2ccccc2F)C2=C(CC(C)(C)CC2=O)N1 (configuration not stated) | -1.62% (inactive) |
| CCCCNC(=O)CC1Nc2ccccc2NC1=O (configuration not stated) | 4.58% (inactive) |
| Cc1ccc(-n2c(-c3ccncc3)nnc2-c2ccco2)cc1 | 2.09% (inactive) |
| O=C(Nc1ccc(-c2nc3cccnc3s2)cc1)c1ccco1 | 4.83% (inactive) |
| Cc1cc(-c2ccccc2)nn1-c1nc2c(c(=O)[nH]c(=O)n2C)n1C | 6.56% (inactive) |
| COc1cccc(Cn2c(=S)[nH]c3ccc(N4CCOCC4)cc3c2=O)c1 | 3.27% (inactive) |
| Cc1nn(-c2ccccc2)c2sc(-c3n[nH]c(=S)o3)cc12 | 75.6% (active) |
| COc1ccc(C2C=C(C)Nc3nc(SC)nn32)cc1 (configuration not stated) | -11.2% (inactive) |
| Cc1cc(C)n(-c2nc(-c3cccc(Cl)c3)cs2)n1 | 8.4% (inactive) |
| CCOC(=O)c1[nH]c2ccc(OCC)cc2c1NC(=O)CN1CCN(c2ccccc2)CC1 | 1.46% (inactive) |
| COc1ccc(-c2ccc(-c3noc(-c4ccccc4OC)n3)c(OC)n2)cc1 | 13.8% (inactive) |
| CCS(=O)(=O)Nc1cc(-c2nc3cccnc3s2)ccc1C | -0.51% (inactive) |
| Nc1nc2n(n1)C(c1ccco1)CC(c1ccc(F)cc1)N2 (configuration not stated) | 1.34% (inactive) |
| Cc1onc(-c2ccccc2)c1C(=O)Nc1ccc2c(C)cc(=O)oc2c1 | 2.15% (inactive) |
| CCOC(=O)N1CCN(C(=O)c2cnn3c(C)c(Cc4ccc(C)cc4)c(C)nc23)CC1 | -3.34% (inactive) |

| Structure (SMILES) | inhibition |
| --- | --- |
| Cc1cc(C)c2c(n1)nn1c(N3CCN(c4ccccc4)CC3)cc(C)nc21 | -3.18% (inactive) |
| CC(Oc1ccc2oc(-c3ccccc3)c(C(=O)O)c2c1)C(=O)O (configuration not stated) | -5.25% (inactive) |
| CN1C(=O)Cc2cc(S(=O)(=O)N3CCOCC3)ccc21 | 2.06% (inactive) |
| Nc1c(C(=O)NCCN2CCOCC2)c2nc3ccccc3nc2n1-c1ccc2c(c1)OCO2 | 4.11% (inactive) |
| O=C(O)c1ccc(CSc2nnc(-c3ccncc3)n2CC2CCCO2)cc1 (configuration not stated) | 5.15% (inactive) |
| COc1ccc(CN2CCCC2C(=O)Nc2ccc(OC)c(OC)c2)cc1OC (configuration not stated) | 1.58% (inactive) |
| COc1cccc2sc(Nc3nnc(-c4ccccc4Cl)o3)nc12 | 3.62% (inactive) |
| CC(C)OCCCn1c(-c2ccco2)nc2nc3ccccc3nc21 | -87.8% (inactive) |
| O=C(CCCOc1ccccc1)Nc1nccs1 | 3.79% (inactive) |
| O=C(Nc1nc(-c2cc3ccccc3oc2=O)cs1)c1ccco1 | 3.89% (inactive) |
| CCOC(=O)c1cc2c(=O)n3ccccc3nc2n(C(C)C)c1=NC(=O)c1ccncc1 | -11.4% (inactive) |
| COC(=O)c1cc2c(C)nn(-c3ccccc3)c2s1 | 5.12% (inactive) |
| O=C(c1cccs1)c1ccc(-c2cccs2)s1 | 3.04% (inactive) |
| COC(=O)c1ccc(Sc2ccc(C)cc2)c(N)c1 | -1.3% (inactive) |
| c1ccc(-n2nc3c(ccc4cnnc43)[nH]2)cc1 | -1.01% (inactive) |
| N#Cc1cc2c(nc1SCC(=O)Nc1nccs1)CCCCC2 | -11% (inactive) |
| COc1ccc(C(=O)/C=C/Nc2cccc(C)n2)cc1OC | 5.27% (inactive) |
| Cc1cccc2cc(C#N)c(NCCNS(=O)(=O)c3ccc4c(c3)OCCO4)nc12 | 3.35% (inactive) |
| CCN(CC)CCCN(Cc1cc2cc3c(cc2[nH]c1=O)OCO3)C(=O)Nc1ccccc1OC | 9.73% (inactive) |
| COc1cc(OC)cc(-c2cc3nc(C)c(CCC(=O)NC(C)CCc4ccco4)c(C)n3n2)c1 (configuration not stated) | -0.26% (inactive) |
